{"source": "PubChem BioAssay (NCATS)", "note": "Inconclusive results are not listed. A number with no mark means an inactive call. Active and inactive are the calls of the source. Calls follow the shape of the dose curve; as a rule, active = well fitted inhibition curve with a large enough effect; inconclusive = small, poorly fitted or top-dose-only effect; inactive = no such curve, though single readings can be large or run the other way. Positions of bridges follow the written chain, without caps; N, C: chain ends. Non-standard residues stand in square brackets, D forms with d. Residues, ends and D or L forms follow the SMILES beside them. ξ: configuration not given here. *: point of attachment. Octanoyl(6-Me) = CCC(C)CCCCC(=O)*; ξThr(3R) = C[C@@H](O)C(N)C(=O)O; dDab = NCC[C@@H](N)C(=O)O; Dab = NCC[C@H](N)C(=O)O", "data": [{"assay": "qHTS assay for measurement of the activity of small molecule inhibitors on Zika virus induced Caspase-3 activity in human iPSC derived neural progenitor cells (hNPCs) (AID 1224857); also: nearly all actives have a fitted effect of over 65% in size; also: potency is read from the fitted curve at half-maximal effect", "conditions": "hNPCs ZIKV-induced caspase-3/7, Caspase-Glo luminescence, 6 h; series mostly up to 45.7 µM; activity change, negative = inhibition: at the top concentration", "text": "National Center for Advancing Translational Sciences [NCATS]\nJohns Hopkins University School of Medicine\nIncrease in the Caspase-3 activity indicates an activation of apoptosis cell death pathway caused by Zika virus infection in certain types of neuronal cells including human neural progenitor cells (hNPCs), astrocytes, and astrocytoma cell line (SNB-19). This cell-based caspase-3 activity assay measures the increased caspase-3 activity in the human iPSC derived neural progenitor cells (hNPCs) after a 6-hour Zika virus infection with a luminescence readout. A decrease in the luminescence signal in this assay by small molecule treatment indicates an inhibitory effect of that small molecule on the Zika virus induced caspase-3 activity that may correlate with its effect on reduction of Zika virus caused cell death.\nThe medium for hNPCs consists of DMEM/F12, N2 supplement (ThermoFisher, Cat.# 17502048), NEAA (ThermoFisher, Cat. # 11140050), 2 ug/ml heparin, 2 uM cyclopamine, and B27 (ThermoFisher, Cat. # 17504044). A Caspase-Glo 3/7 assay kit (catalog number G8092; Promega, Madison, WI) was used to detect caspase-3 activity induced by Zika virus infection in human cells. The reagent mixture was reconstituted as described in the protocol from the manufacturer. Polystyrene tissue culture treated and PDL coated white plates were obtained from Greiner Bio-One (Monroe, NC). Cells were seeded in 384- or 1536-well assay plates and cultured at 37 C with 5% CO2 for 16 to 20 hours. The typical cell seeding density in the 1536-well plate assay is 350 cells/well in 3 ul medium for hNPCs in tissue culture treated plates. Compounds were added to cells and incubated for one hour before addition of ZIKV solution to cells (2 FFU/cell). After incubation at 37 C with 5% CO2 for 6 hours, the reagent mixture of Caspase-Glo 3/7 assay kit was added to each well, followed by incubation at room temperature for 30 minutes. The luminescence intensity of the assay plates was measured using a ViewLux plate reader (PerkinElmer). Data were normalized by using the cell-containing wells without ZIKV as a negative control (0% induction of caspase 3/7 activity) and wells containing ZIKV infected cells (Caspase-3 activity induced) as a positive control (100% induction of caspase 3 activity). The percentage inhibitions of the increased Caspase-3 activity by small molecule inhibitors were then calculated.", "values": [{"smiles": "C[C@@H](Cc1cc2c(c(C(N)=O)c1)N(CCCO)CC2)NCCOc1ccccc1OCC(F)(F)F", "activity change, negative = inhibition": "11.1%"}, {"smiles": "CCNC(=O)Nc1ccc(-c2nc3c(c(N4CCOC[C@H]4C)n2)CCN(C2COC2)C3)cc1", "activity change, negative = inhibition": "10.2%"}, {"smiles": "COC(=O)C1C2CC3c4[nH]c5cc(OC)ccc5c4CCN3CC2CC(OC(=O)c2cc(OC)c(OC)c(OC)c2)C1OC", "note": "(stereo not given)", "activity change, negative = inhibition": "27.5%"}, {"smiles": "Cc1coc2c1C(=O)C(=O)c1c-2ccc2c(C)cccc12", "activity change, negative = inhibition": "32.3%"}, {"smiles": "CC(Cc1ccc(O)c(O)c1)(NN)C(=O)O", "note": "(stereo not given)", "activity change, negative = inhibition": "-4.02%"}, {"smiles": "CC(C)NC[C@@H](C(=O)N1CCN(c2ncnc3c2[C@H](C)C[C@H]3O)CC1)c1ccc(Cl)cc1", "activity change, negative = inhibition": "12.8%"}, {"smiles": "CCCCCCCCCCCCc1ccc(S(=O)(=O)Nc2nncs2)cc1", "activity change, negative = inhibition": "-10.5%"}, {"smiles": "CCC(C)CCCCC(=O)N[C@@H](CCN)C(=O)NC(C(=O)N[C@H](CCN)C(=O)N[C@@H]1CCNC(=O)C([C@@H](C)O)NC(=O)[C@@H](CCN)NC(=O)[C@@H](CCN)NC(=O)[C@@H](CC(C)C)NC(=O)[C@H](Cc2ccccc2)NC(=O)[C@H](CCN)NC1=O)[C@@H](C)O", "note": "(stereo partly drawn) ({Octanoyl(6-Me)}-[Dab][ξThr(3R)][dDab][dDab][Dab]F[dL][dDab][dDab][ξThr(3R)]; lactam 4-C)", "activity change, negative = inhibition": "10.7%"}, {"smiles": "C[C@@H]1C(=O)O[C@H]2CC34[C@H]5C[C@@H](C(C)(C)C)C36[C@H](OC(=O)[C@@H]6O)O[C@@]4(C(=O)O5)[C@]21O", "note": "(stereo not given in full)", "activity change, negative = inhibition": "-29.3%"}, {"smiles": "O=C(O)c1ccc(Nc2ncc3c(n2)-c2ccc(Cl)cc2C(c2c(F)cccc2F)=NC3)cc1", "activity change, negative = inhibition": "119%"}, {"smiles": "CC(C)(C)[C@H](NC(=O)c1ccc(N)c(Cl)c1)C(=O)N1CCC[C@@H]1C(=O)N[C@H](C#N)CC(=O)O", "activity change, negative = inhibition": "12% [at 4.53 µM]"}, {"smiles": "Cc1cc(O)c2c(c1)C(=O)c1cccc(O)c1C2=O", "activity change, negative = inhibition": "-7.49%"}, {"smiles": "CC(C=CC1=C(C)CCCC1(C)C)=CC=CC(C)=CC(=O)Nc1ccc(O)cc1", "activity change, negative = inhibition": "24% [at 92.8 µM]"}, {"smiles": "C[C@]12CCC(=O)C=C1[C@@H]1CC1[C@H]1[C@H]3[C@@H]4C[C@H]4[C@@]4(CCC(=O)O4)[C@@]3(C)CC[C@H]12", "note": "(stereo not given in full)", "activity change, negative = inhibition": "7.76%"}, {"smiles": "O=C(Nc1ccc(Oc2ccnc3[nH]ccc23)c(F)c1)c1cccn(-c2ccc(F)cc2)c1=O", "activity change, negative = inhibition": "8.06%"}, {"smiles": "Cc1cnn(C)c1C(=O)Nc1cc(Nc2ccc3c(C=Cc4ccccn4)n[nH]c3c2)ccc1F", "activity change, negative = inhibition": "7.26%"}, {"smiles": "Cc1noc(-c2ccc(CSCCC(=O)O)cc2)c1NC(=O)OC(C)c1ccccc1Cl", "note": "(stereo not given)", "activity change, negative = inhibition": "21.2%"}, {"smiles": "CC(C)Oc1ccc(C(=O)N[C@H](CNC(=O)CN(C)C)Cc2ccc(-c3cn4cccc([C@H](C)O)c4n3)cc2)cc1Cl", "activity change, negative = inhibition": "47.4%"}, {"smiles": "COc1cc([C@@H]2c3cc4c(cc3[C@H](O)[C@H]3COC(=O)[C@@H]23)OCO4)cc(OC)c1OC", "activity change, negative = inhibition": "35.2%"}, {"smiles": "C[N+]1(C)[C@@H]2C[C@@H](OC(=O)C(O)(c3cccs3)c3cccs3)C[C@H]1[C@@H]1O[C@@H]12", "activity change, negative = inhibition": "13.9%"}, {"smiles": "CCCCCCCCc1ccc(CCC(N)(CO)CO)cc1", "activity change, negative = inhibition": "-1.4%"}, {"smiles": "Cn1cc(-c2ccc3ncc(Cc4ccc5ncccc5c4)n3n2)cn1", "activity change, negative = inhibition": "9.91%"}, {"smiles": "c1cc(N[C@@H]2CCNC2)nc(-c2cnc3ccc(-c4cn[nH]c4)cn23)c1", "activity change, negative = inhibition": "77.8%"}, {"smiles": "CC(=O)OCC(=O)[C@@]1(O)CC[C@H]2[C@@H]3CCC4=CC(=O)CC[C@]4(C)[C@@H]3C(=O)C[C@@]21C", "activity change, negative = inhibition": "43.8%"}, {"smiles": "O=S(=O)(O)CCSSCCS(=O)(=O)O", "Potency": "29.6 µM (active)"}, {"smiles": "CCN(CC)Cc1ccc2cc(COC(=O)Nc3ccc(C(=O)NO)cc3)ccc2c1", "activity change, negative = inhibition": "32.3%"}, {"smiles": "Cc1ccccc1C(=O)Nc1ccc(C(=O)N2CCCC(O)c3cc(Cl)ccc32)c(C)c1", "note": "(stereo not given)", "activity change, negative = inhibition": "16.4%"}, {"smiles": "CC(C)N(CC[C@H](c1ccccc1)c1cc(CO)ccc1O)C(C)C", "activity change, negative = inhibition": "36%"}, {"smiles": "Cn1cc(-c2cnn3c(N)c(Br)c([C@H]4CCCNC4)nc23)cn1", "activity change, negative = inhibition": "57.5%"}, {"smiles": "CC1(C)CC(O)CC(C)(C)N1[O]", "activity change, negative = inhibition": "19.6%"}, {"smiles": "CCCCOc1ccc(C(=O)Nc2ccc(F)cc2F)cc1", "activity change, negative = inhibition": "-5.9%"}, {"smiles": "CN[C@H]1[C@@H](O)[C@@H]2O[C@@H]3O[C@H](C)CC(=O)[C@]3(O)O[C@@H]2[C@@H](NC)[C@H]1O", "Potency": "16.6 µM (active)"}, {"smiles": "C[C@H](NC(=O)[C@@H](O)c1cc(F)cc(F)c1)C(=O)N[C@@H]1C(=O)N(C)c2ccccc2-c2ccccc21", "activity change, negative = inhibition": "-8.14%"}, {"smiles": "Nc1ccn(C[C@@H](CO)OCP(=O)(O)O)c(=O)n1", "activity change, negative = inhibition": "-11.6% [at 20.5 µM]"}, {"smiles": "CN(CC(=O)N(Cc1ccc(C2CCCCC2)cc1)c1ccc(C(=O)O)c(O)c1)S(=O)(=O)c1c(F)c(F)c(F)c(F)c1F", "activity change, negative = inhibition": "27.7%"}, {"smiles": "CC[C@]12C=CCN3CC[C@@]4(c5cc([C@@]6(C(=O)OC)C[C@H]7C[C@@H](C(C)(F)F)CN(Cc8c6[nH]c6ccccc86)C7)c(OC)cc5N(C)[C@H]4[C@@](O)(C(=O)OC)[C@H]1OC(C)=O)[C@@H]32", "activity change, negative = inhibition": "-4.5%"}, {"smiles": "O=C(Nc1cc2cc[nH]c2cn1)c1ccccc1", "Potency": "4.69 µM (active)"}, {"smiles": "N[C@H]1CN(c2c(F)cc3c(=O)c(C(=O)O)cn(C4C[C@@H]4F)c3c2Cl)CC12CC2", "note": "(stereo not given in full)", "activity change, negative = inhibition": "-0.174%"}, {"smiles": "OC[C@H]1OC(O)C[C@@H](O)[C@H]1O", "note": "(stereo not given in full)", "activity change, negative = inhibition": "-5.52%"}, {"smiles": "O=C1NC(O)CCN1[C@@H]1O[C@H](CO)[C@H](O)[C@H]1O", "note": "(stereo not given in full)", "activity change, negative = inhibition": "-11.4%"}]}]}
